Source: PubChem BioAssay
D3 antag – blocks the human D3 dopamine receptor; P35462; D3R cells, DiscoveRx beta-arrestin luminescence, antagonist mode; active compounds read low; max response, negative = inhibition, %; hit rate 2.5% among 360,000; AID 652054; in the data active = max response below about -50%; inconclusive = no clear call, values can overlap the other calls
Target sequence (P35462 whole entry, looked up): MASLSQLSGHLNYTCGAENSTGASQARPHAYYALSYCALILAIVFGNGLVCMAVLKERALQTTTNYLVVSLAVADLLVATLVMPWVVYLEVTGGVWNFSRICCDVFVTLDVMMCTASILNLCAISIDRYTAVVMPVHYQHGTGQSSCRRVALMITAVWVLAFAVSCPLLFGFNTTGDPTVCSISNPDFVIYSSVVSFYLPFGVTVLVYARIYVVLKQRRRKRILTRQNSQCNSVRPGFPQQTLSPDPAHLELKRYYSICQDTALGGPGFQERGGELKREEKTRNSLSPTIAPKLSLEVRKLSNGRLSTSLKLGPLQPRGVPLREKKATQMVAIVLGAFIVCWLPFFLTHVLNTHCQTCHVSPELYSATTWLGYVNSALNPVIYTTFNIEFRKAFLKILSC
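Cells expressing the human receptor were seeded at 1500 cells/well, incubated overnight at 37 degrees C in 5% CO2, then exposed to library compounds with dopamine controls for 90 minutes at 37 degrees C before luminescent detection.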
HepG2 tox – counter-screen for TGF-b inhibitors: cytotoxicity in HepG2 cells; hit rate 0.76% among 410,000; AID 588856; Potency, µM (series often up to 46.1 µM), hits mostly cytotoxic; HepG2 CAGA-GFP viability, ATP luminescence, 18 h
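CellTiter-Glo luminescence gave cytotoxicity after 18 hours at 37 degrees C. The cells were HepG2 CAGA-GFP in 1% FBS DMEM, stimulated with 500 pg/mL TGF-beta after compound addition. %Activity was normalised to no-cell wells (complete cell-killing) and DMSO (no toxicity), and curves were fitted and classified.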
ATXN2 expr inh – ATXN2 expression inhibition | HEK-293 ATXN2-luciferase reporter, luminescence, 24 h | Potency, µM (series often up to 57 µM), actives largely listed as inhibitors | hit rate 0.72% among 360,000; note: nearly all actives have a fitted effect of over 55% in size
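qHTS (up to 57 uM final) was run with 24 h compound exposure of reporter cells at 37 °C. Each well was multiplexed: SteadyGlo luminescence measured ATXN2-luciferase expression after a fluorogenic Gly-Phe-AFC viability readout (25 uM final).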
DRD3 agonist – agonists of human D3 dopamine receptor. P35462. D3R DiscoveRx beta-arrestin cells, luminescence, 90 min. max activation, %. hit rate 0.58% among 410,000. AID 652048; in the data active = max activation above about 30%
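Agonist mode: compounds and dopamine controls were applied to plated cells for 90 min at 37 degrees C after an overnight attachment at 1500 cells/well. Luminescent read-out followed 30 - 60 minutes at room temperature with DiscoveRx detection reagent.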
S2 tox – cell viability loss in ATXN counter-screen. hit rate 0.49% among 400,000. Potency, µM (series often up to 56.7 µM), actives largely listed as cytotoxic. S2 cells (HEK-293 line with an ATXN2-luciferase reporter) viability, CellTiter-Fluor protease fluorescence, 24 h; note: nearly all actives have a fitted effect of over 40% in size
TGFb inhibitor – inhibitors of TGF-b signaling; AID 588855; Potency, µM (highest dose often 46.1 µM), most hits filed as inhibitors; HepG2 CAGA-GFP TGF-b/SMAD3 reporter, GFP fluorescence, 18 h; TGF-beta stimulated, 500 pg/mL final; hit rate 1.2% among 410,000; note: nearly all actives have a fitted effect of over 65% in size
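Using HEPG2 CAGA-GFP reporter cells at 1000 cells/well, we pinned test compounds, stimulated with recombinant TGF-beta (500 pg/mL final) and measured total well GFP after 18 h.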
Hits are given with their value; - = inactive; ? = inconclusive; . = not tested or not shown; ! = a repeat was not active; [ ] = another dose, or the depositor's remark. This is a sample that favours compounds with a hit; in the whole collection about 4.7% have one here. Unless noted, calls come from the whole dose curve; as a rule, active = well fitted curve in the direction sought with a large enough effect; inconclusive = small, poorly fitted or top-dose-only effect, or another doubt; inactive = no such curve, though single readings can be large; an effect the other way counts as inactive or inconclusive.

SMILES	D3 antag	HepG2 tox	ATXN2 expr inh	DRD3 agonist	S2 tox	TGFb inhibitor
CC[C@H](C)[C@H]1CNC(=O)C(=O)N1CC1CCN(CCc2ccc(Cl)c(Cl)c2)CC1	-	-	-	-	-	-
CC(=O)N1CCc2cc(C(=O)CN3CCN(c4ccccn4)CC3)ccc21	-	-	-	68	-	?
Cc1ccc(-c2cccc(C(=O)NCCc3ccccc3)n2)c2ccccc12	-	-	-	-	-	?
Cn1c(C(=O)NCCN2CCOCC2)cc2sccc21	-63	-	-	-	-	-
C/C(=C(\CCOC(=O)c1ccccc1)SS/C(CCOC(=O)c1ccccc1)=C(/C)N(C=O)Cc1cnc(C)nc1N)N(C=O)Cc1cnc(C)nc1N	.	.	.	-	-	.
O=C(CN(C(=O)CCC(=O)Nc1ccccn1)c1ccc(F)cc1)NCc1ccc(F)cc1	-93.7	-	-	-	-	-
COc1ccc(C)cc1NC(=O)C1CC(=O)N(CCc2ccccc2)C1 (centres undefined)	-	-	-	40	-	-
CC(C)CC1Nc2ncnc(N3CCN(c4ccccn4)CC3)c2N(Cc2ccc(Br)cc2)C1=O (centres undefined)	-99.1!	-	-	-	-	?
FC(F)(F)c1ccc(C2Nc3cccc4cccc(c34)N2)cc1	-	-	-	-	-	-
COc1ccc(-c2nc(N/N=C(\C)c3ccc(O)cc3)c3ccccc3n2)cc1	-	-	?	-	?	14µM
COC(=O)C1(Cc2cc(-c3cccc(Br)c3)no2)CCN(C(=O)OC(C)(C)C)CC1	-	-	-	-	?	?
CCCCCCCCSC1=CC(=O)C(OC)=C(OC)C1=O	-106	7.1µM	.	-	?	10µM
Cc1cc(C)n(-c2nc(Nc3ccccc3C(F)(F)F)nc(-n3nc(C)cc3C)n2)n1	-	-	22µM	-	?	?
COc1cccc(NC(=S)NC(C)c2ccc(OC)c(OC)c2)c1 (centres undefined)	-	-	-	-	-	-
CCCOc1ccc(NC(=O)CC2C(=O)N(c3ccc(C)cc3)C(=O)N2C(C)C)cc1 (centres undefined)	.	-	.	-	.	-
COCC(=O)Nc1cc(C(=O)N2CCCC(C(C)=O)C2)cc2nc(-c3ccccc3)n(C)c12 (centres undefined)	.	.	.	.	-	.
COc1ccc(OCC(O)CN2CCN(c3ccccc3)CC2)cc1 (centres undefined)	?	-	-[11.3 µM]	-	-	-
O=C(NNc1cc(N2CCOCC2)nc(N2CCOCC2)n1)c1ccc(Cl)c(Cl)c1	-	-	-	-	-	-
O=C(COc1ncnc2ccccc12)NCc1ccc2c(c1)OCO2	-	-	-	-	-	-
O=C(Cn1nc2ccccc2n1)N/N=C/c1cc([N+](=O)[O-])ccc1O	-65	-	20µM	-	?	-
COc1ccc(CN2[C@@H](CC(C)=O)c3ccc(/C=C/C(C)=O)cc3S2(=O)=O)cc1	-	11µM!	?	-	?	?
Cc1cc(C)c2ccc(/C=N/O)nc2c1O	-	-	.	-	-	18µM
COC(=O)c1c(SCC(=O)Nc2ccccc2C(F)(F)F)[nH]c2ccc(Cl)cc2c1=O	.	-	-	-	-	?
COc1cccc(-n2c(SC)nnc2C2CCN(Cc3nc4ccccc4s3)CC2)c1	.	.	.	.	-	.
Nc1ccccc1C(=O)NCCCN1CCN(c2cccc(Cl)c2)CC1	-73	-	-	-	-	-
SMILES	D3 antag	HepG2 tox	ATXN2 expr inh	DRD3 agonist	S2 tox	TGFb inhibitor
COc1ccc(NC(=O)c2c(N)no[n+]2[O-])cc1	-	-	-	-	-	?
CC(C)N(Cc1ccccc1)C(=O)c1nc(-c2ccc(Cl)cc2)n2c1CCCCC2	.	-	?	-	?	?
NC(=O)Nc1ccc(Nc2ccccc2)cc1	-	-	.	-	-	-
Cc1[nH]n2c(=O)cc(C(C)(C)C)nc2c1-c1ccccc1	-	-	18µM	-	-	-
OC(CSc1ccccc1)CN1CCN(c2cccc(Cl)c2)CC1 (centres undefined)	-85	-	-	-	-	-
COc1cc([C@@H]2c3cc4c(cc3[C@@H](O[C@@H]3O[C@@H]5CO[C@@H](c6cccs6)O[C@@H]5[C@H](O)[C@@H]3O)[C@H]3COC(=O)[C@H]23)OCO4)cc(OC)c1O	.	.	0.17µM	.	.	.
COc1cccc(C2=CC(c3ccc(OC)c(OC)c3OC)n3ncnc3N2)c1 (centres undefined)	.	-	-	-	.	-
Cc1ccc(S(=O)(=O)N/N=C\c2cc([N+](=O)[O-])ccc2Cl)cc1	-63.4	-	-	-	-	-
O=C1/C(=C/c2cccnc2)CC/C1=C\c1cccnc1	-	-	?	-	?	-
COc1cc(NC(=O)CN2c3ccccc3CC2C)cc(OC)c1OC (centres undefined)	-	-	-	-	-	-
COc1cc(C(=O)NC(=S)NNC(=O)c2ccc3c(c2)OCO3)cc(OC)c1OC	-	-	?	30.2	?	?
COc1ccc(OC)c(-c2cc(C3CCN(C(=O)OC(C)(C)C)CC3)[nH]n2)c1	-	-	-	46	-	-
COc1ccc2[nH]c(C)c(CCNC(=S)Nc3cccc(C)c3)c2c1	-	-	-	-	-	-
CCOC(=O)c1c(NC(=O)c2nc(SCC)ncc2Cl)sc2c1CCCC2	.	-	-	-	-	-
Cc1cc(C)c2ccc(NN)nc2c1O	-	-	-	-	?	-
O=C(NCCc1ccc(Cl)cc1)c1nc(-c2cccc(F)c2)n2c1CCCCC2	.	-	?	-	?	?
Oc1ccc(Nc2nc3ccccc3nc2Nc2ccc(O)cc2)cc1	?	-	?	-	?	11µM
OC(COc1c(Cl)cc(Cl)cc1Cl)CN1CCCCC1 (centres undefined)	-63	-	-	-	-	-
O=C(O)COc1ccc(/C=N/Nc2nc(Nc3ccccc3)nc(N3CCCCC3)n2)cc1	-50.4	-	-	-	-	-
Cc1ccc(C)c(NC(=O)CSc2n[nH]c(-c3ccccn3)n2)c1	-	-	18µM	-	?	-
COc1ccc(NC(=O)c2cc(-c3ccc(F)cc3C)n[nH]2)cc1OC	-	-	-	-	?	-
O=c1[nH]c(=O)n([C@@H]2O[C@H](CO)[C@@H](O)[C@H]2O)cc1F	.	-	.	.	.	-
COC(=O)c1ccc(NC(=O)CN2C(=O)CC(c3ccccc3)Sc3ccccc32)cc1 (centres undefined)	.	-	-	-	-	-
